The values below come from PubChem BioAssay AID1416 (The Scripps Research Institute Molecular Screening Center, 2008).

Hit rate of the full screen: of about 220,000 compounds, about 370 (0.17%) were called active.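 The calls were made as follows: active = inhibition above the mean inhibition of all tested compounds plus 3 SD, set separately per screening campaign (cut at about 2.9% in these data); inactive = the rest.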 Only a selection was taken, and actives are over-represented in it overall.

The target in this test is Eukaryotic translation initiation factor 2-alpha kinase 3 (Homo sapiens) (UniProt Q9NZJ5). Kind of test: SEAP translation reporter rise after PERK-DD activation – CHO PERK-DD cells, SEAP luminescence, HTS, PERK inhibitor project, primary screen (AID 1416).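 Also: PERK kinase domain activated by AP20187 dimerizer at 100 nM; 0% = DMSO with dimerizer and 100% = rapamycin at 8.4 µM.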 The settings on record: CHO PERK-DD fusion, at 5.6 µM, hits give high values.
Eukaryotic translation initiation factor 2-alpha kinase 3 (Homo sapiens), sequence (Q9NZJ5 whole entry, looked up, the tested form may be a part): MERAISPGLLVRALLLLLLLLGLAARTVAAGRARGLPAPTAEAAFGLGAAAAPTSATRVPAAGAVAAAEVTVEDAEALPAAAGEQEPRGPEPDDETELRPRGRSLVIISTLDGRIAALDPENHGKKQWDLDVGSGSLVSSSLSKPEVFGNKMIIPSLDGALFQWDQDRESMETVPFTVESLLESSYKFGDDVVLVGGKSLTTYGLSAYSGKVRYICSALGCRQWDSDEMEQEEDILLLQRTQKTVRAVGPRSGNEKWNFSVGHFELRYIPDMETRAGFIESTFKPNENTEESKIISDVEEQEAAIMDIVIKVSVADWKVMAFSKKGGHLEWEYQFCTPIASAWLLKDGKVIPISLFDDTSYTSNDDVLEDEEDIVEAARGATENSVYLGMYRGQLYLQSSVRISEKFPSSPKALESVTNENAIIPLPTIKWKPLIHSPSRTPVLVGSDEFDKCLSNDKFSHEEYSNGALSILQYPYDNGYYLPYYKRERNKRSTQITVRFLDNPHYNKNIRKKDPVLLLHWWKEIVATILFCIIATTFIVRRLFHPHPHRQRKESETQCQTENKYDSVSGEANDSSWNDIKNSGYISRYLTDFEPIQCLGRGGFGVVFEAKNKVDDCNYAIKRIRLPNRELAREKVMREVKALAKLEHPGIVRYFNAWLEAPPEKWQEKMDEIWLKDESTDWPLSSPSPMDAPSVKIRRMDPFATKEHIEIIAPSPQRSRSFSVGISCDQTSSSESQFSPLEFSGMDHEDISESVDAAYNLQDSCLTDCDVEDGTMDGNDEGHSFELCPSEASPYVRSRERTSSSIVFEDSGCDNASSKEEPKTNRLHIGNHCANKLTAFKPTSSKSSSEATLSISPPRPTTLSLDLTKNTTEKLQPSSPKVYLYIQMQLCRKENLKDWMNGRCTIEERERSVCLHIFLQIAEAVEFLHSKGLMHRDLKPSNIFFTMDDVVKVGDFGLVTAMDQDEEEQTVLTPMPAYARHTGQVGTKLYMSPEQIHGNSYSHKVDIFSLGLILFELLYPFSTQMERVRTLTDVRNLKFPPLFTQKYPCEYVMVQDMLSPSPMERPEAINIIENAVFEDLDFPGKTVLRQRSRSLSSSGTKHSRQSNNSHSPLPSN
For orientation: inhibition means the drop in the measured response relative to a control, in per cent. For `O=C(CC1Nc2ccccc2NC1=O)Nc1ccccc1NC(=O)CC1Nc2ccccc2NC1=O` (stereo not drawn), the inhibition was 0.97% (inactive). Turning to `N#Cc1c(NCCO)ccc([N+](=O)[O-])c1NCCO`, the inhibition was 3.54% (active). Then `CCc1ccc(N(CC(=O)Nc2sc3c(c2C(=O)OC)CCCC3)S(C)(=O)=O)cc1`, with 0.54% (inactive). As for `COc1ccc(CC(NC(C)=O)C(=O)NC2CCN(C(=O)c3ccc(OC)c(OC)c3)CC2)cc1OC` (stereo not drawn), the figure is 0.49% (inactive); as for `CC1CN(C2CCN(C(=O)COc3ccccc3)CC2)CC(C)O1` (stereo not drawn), 0.89% (inactive).

Turning to `CC(=O)c1ccc2c(c1)OCCOCCOc1ccc(C(C)=O)cc1OCCOCCO2`, the inhibition is -1% (inactive). Then `COc1ccc(CN2CCCC(CNC(=O)c3ccc(F)cc3)C2)cc1OC` (stereo not drawn), with 0.78% (inactive); and `Cc1nn(CC2CC2)c(=O)n1N(C)c1ncc(C(F)(F)F)cc1Cl`, with 1.31% (inactive); and `CCn1cc(CN2CCCC(CNS(=O)(=O)Cc3ccccc3)C2)cn1` (stereo not drawn), with 1.56% (inactive). Then `CCN(CCCNC(=O)C1CCN(S(=O)(=O)c2cnc[nH]2)CC1)c1ccccc1`, with -0.73% (inactive); and `CS(=O)(=O)N(CC(=O)Nc1ccc(F)cc1F)c1cccc([N+](=O)[O-])c1`, with 1.41% (inactive).

On to `Cc1ccc(N2C(=O)C(Cc3ccccc3)NC2=S)cc1` (stereo not drawn), for which the inhibition is -0.27% (inactive).

For `CSc1sc(C(=O)NC(=O)NCc2cccnc2)c(C)c1-c1ccon1`, the inhibition is -0.78% (inactive). Then `COC(=O)C1=C(C)NC(=O)CC1c1ccccc1OC` (stereo not drawn), with 0.25% (inactive); and `COc1cc(/C=N/NC(=O)Nc2ccccc2)ccc1OCCOc1ccccc1C`, with 0.13% (inactive). As for `CC1=NN(C(C)C)C(=O)C1`, the figure is 0.1% (inactive); as for `S=c1[nH]nc(COc2ccccc2)n1-c1ccccc1`, 0.99% (inactive). Then `Cc1ccc(C2Nc3ccccc3C(=O)N2CCN2CCNC2=O)cc1` (stereo not drawn), with 0.32% (inactive). Turning to `COC(=O)c1cc2n(n1)CCCNC2=O`, the inhibition is 0.06% (inactive). As for `O=C(COC(=O)c1cnc(Cl)c(Cl)c1)NCc1ccco1`, the figure is -0.25% (inactive); as for `O=C(NNc1cc(Cl)cc(Cl)c1)c1c(F)cccc1Cl`, 0.97% (inactive); as for `C=C(C)CSc1nnc(-c2ccc(C)cc2)n1N`, 0.46% (inactive). As for `COc1ccc(NC(=S)Nc2ccc(S(N)(=O)=O)cc2)c(C)c1`, the figure is 1.02% (inactive); as for `CN1CCN(CCC(=O)N/N=C/C=C2\N(C)c3ccccc3C2(C)C)CC1`, 0.12% (inactive). As for `C[C@H](NC(=O)NCCc1ccccc1)C(=O)O`, the figure is 1.63% (inactive). Regarding `CN(C)S(=O)(=O)c1cccc(NC(=S)NCc2ccc3c(c2)OCO3)c1`, the inhibition was -0.05% (inactive). Then `Cc1nnc(SCC(=O)NC2CCCC2)s1`, with 3.36% (active).

Turning to `CCc1cc(CNC(=O)CC2C(=O)NCCN2CC2CCCCC2)on1` (stereo not drawn), the inhibition was -0.53% (inactive).
